Where “and” joins values, the source holds several entries; their conditions need not be identical. Identical values can stand only once. Records with an inconclusive call do not appear. Calls of active or inactive are those of the source. Calls follow the shape of the dose curve; as a rule, active = well fitted curve in the direction sought with a large enough effect; inconclusive = small, poorly fitted or top-dose-only effect, or another doubt; inactive = no such curve, though single readings can be large; an effect the other way counts as inactive or inconclusive.
Experiments:
[1] = Viability qHTS for spleen associated tyrosine kinase inhibitor (SYKi) naive MV4-11 cells (AID 1963823); conditions: MV4-11 AML viability, CellTiter-Glo luminescence, 72 h; series mostly up to 45 µM; also: nearly all actives have a fitted effect of over 40% in size
How it was run: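 Cells: MV4-11, SYK inhibitor naive, 500 per well. Treatment: library compounds, 72 hr, 37 C, 5% CO2. Read-out: CellTiter-Glo luminescence after 10 min RT.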

[2] = Viability qHTS for spleen associated tyrosine kinase inhibitor (SYKi) drug resistant MV4-11 cells (AID 1963824); conditions: SYKi-resistant MV4-11 viability, CellTiter-Glo, 72 h; series mostly up to 45 µM; also: nearly all actives have a fitted effect of over 35% in size
How it was run: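 CellTiter-Glo luminescence, read 10 min after reagent addition, reports viability after a 72 hr compound exposure. Cells are an MV4-11 line made resistant to SYK inhibition, seeded at 500 per well onto compound-containing plates.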

[3] = Quantitative highthroughput screen to assess conditional lethalithy of NOMO1 cells grown in RPMI1640 with untreated serum (RPMI+s) (AID 1963876); conditions: NOMO1 AML cells in RPMI+serum, CellTiter-Glo viability, 48 h; series mostly up to 45.8 µM; also: nearly all actives have a fitted effect of over 35% in size;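 as to Viability: 100% = DMSO wells and 0% = empty wells without cells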
How it was run: (§1)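 Each medium arm—HPLM with 10% dialyzed FBS, or RPMI1640 with 5 mM glucose and 10% untreated or dialyzed FBS—was screened against an 11-point, 3-fold compound titration for 48 h at 37 °C, with CellTiter-Glo luminescence as endpoint.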

[4] = Quantitative highthroughput screen to assess conditional lethalithy of NOMO1 cells grown in RPMI1640 with dialyzed fetal bovine serum (RPMI+ds) (AID 1963877); conditions: NOMO1 in RPMI+dialyzed FBS viability, ATP luminescence, 48 h; series mostly up to 45.8 µM; also: nearly all actives have a fitted effect of over 30% in size;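 as to Viability: 100% = DMSO control wells and 0% = empty wells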
How it was run: as §1

[5] = Quantitative highthroughput screen to assess conditional lethalithy of NOMO1 cells grown in Human Plasma-Like Medium with dialyzed fetal bovine serum (HPLM+ds) (AID 1963878); conditions: NOMO1 AML cells in HPLM+ds, CellTiter-Glo viability, 48 h; series mostly up to 45.8 µM; also: nearly all actives have a fitted effect of over 35% in size;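 as to Viability: 100% = DMSO wells and 0% = empty wells on each plate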
How it was run: as §1

[6] = Quantitative highthroughput screen to assess conditional lethalithy of P12 Ichikawa cells grown in Human Plasma-Like Medium with dialyzed fetal bovine serum (HPLM+ds) (AID 1963879); conditions: ATP luminescence, 48 h; Potency: viability; series mostly up to 45.8 µM; also: nearly all actives have a fitted effect of over 35% in size
How it was run: as §1

[7] = Quantitative highthroughput screen to assess conditional lethalithy of P12 Ichikawa cells grown in RPMI1640 with dialyzed fetal bovine serum (RPMI+ds) (AID 1963880); conditions: ATP luminescence, 48 h; Potency: P12-Ichikawa viability; series mostly up to 45.8 µM; also: nearly all actives have a fitted effect of over 35% in size;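 as to Viability: 100% = DMSO wells and 0% = empty wells on each plate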
How it was run: as §1

[8] = Quantitative highthroughput screen to assess conditional lethalithy of P12 Ichikawa cells grown in RPMI1640 with untreated serum (RPMI+s) (AID 1963881); conditions: ATP luminescence, 48 h; Potency: viability; series mostly up to 45.8 µM; also: nearly all actives have a fitted effect of over 35% in size;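 as to Viability: 100% = DMSO wells and 0% = empty wells without cells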
How it was run: as §1

[9] = Quantitative highthroughput screen to assess conditional lethalithy of SEM cells grown in Human Plasma-Like Medium with dialyzed fetal bovine serum (HPLM+ds) (AID 1963882); conditions: SEM B-ALL cells in HPLM+ds, CellTiter-Glo viability, 48 h; series mostly up to 45.8 µM; also: nearly all actives have a fitted effect of over 35% in size
How it was run: as §1

[10] = Quantitative highthroughput screen to assess conditional lethalithy of SEM cells grown in RPMI1640 with unreated serum (RPMI+s) (AID 1963883); conditions: SEM B-ALL cells, CellTiter-Glo viability, 48 h; series mostly up to 45.8 µM; also: nearly all actives have a fitted effect of over 35% in size;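 as to Viability: 100% = DMSO wells and 0% = empty wells without cells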
How it was run: as §1

[11] = Quantitative highthroughput screen to assess conditional lethalithy of SEM cells grown in RPMI1640 with dialyzed fetal bovine serum (RPMI+ds) (AID 1963884); conditions: SEM B-ALL cells, RPMI+dialyzed FBS, CellTiter-Glo viability, 48 h; series mostly up to 45.8 µM; also: nearly all actives have a fitted effect of over 35% in size;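 as to Viability: 100% = DMSO control wells and 0% = empty wells without cells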
How it was run: as §1

[12] = Cellular viability qHTS for adrenocortical cancer (ACC) cell line SW-13 (AID 1963989); conditions: SW-13 ACC cells viability, CellTiter-Glo, 48 h; activity (max response): stronger effect = lower value; also: nearly all actives have a fitted effect of over 65% in size;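 as to activity (max response): cells grown in serum-free medium with ITS supplement; % is scaled to controls: 0 for no effect and ±100 for the full control effect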
How it was run: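 Here, serum-free SW-13 cultures were dosed up to 46 uM. Following 48 h, ATP-dependent luminescence (CellTiter-Glo) reported viable cells, and logistic modeling produced IC50 values.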

[13] = Cellular viability qHTS for adrenocortical cancer (ACC) cell line NCI-H295R (AID 1963990); conditions: CellTiter-Glo ATP luminescence, 48 h; series mostly up to 46.1 µM; also: nearly all actives have a fitted effect of over 60% in size
How it was run: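 Viability of NCI-H295R after 48 h of treatment (final up to 46 uM) measured through cellular ATP luminescence.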
Potency is read from the fitted curve at half-maximal effect.

O=c1[nH]nc(Sc2ncc([N+](=O)[O-])s2)n1-c1ccc2c(c1)OCCO2
active: Potency [1] 2.35 µM | Potency [2] 2.35 µM | Potency [3] 9.35 µM | Potency [4] 8.33 µM | Potency [5] 9.35 µM | Potency [6] 14.8 µM | Potency [7] 9.35 µM | Potency [8] 8.33 µM | Potency [9] 8.33 µM | Potency [10] 7.43 µM | Potency [11] 8.33 µM | Potency [12] 17.8 µM | Potency [13] 6.31 µM

CNC[C@H](O)c1ccc(O)c(O)c1
inactive: Potency [1] | Potency [2] | Potency [3] | Potency [4] | Potency [5] | Potency [6] | Potency [7] | Potency [8] | Potency [9] | Potency [10] | Potency [11] | activity (max response) [12] -16.4% and -3.87% | Potency [13]

COc1cc(NS(=O)(=O)c2ccc(N)cc2)nc(OC)n1
inactive: Potency [1] | Potency [2] | Potency [3] | Potency [4] | Potency [5] | Potency [6] | Potency [7] | Potency [8] | Potency [10] | Potency [11] | activity (max response) [12] -1.49% | Potency [13]

COc1cc2nc(N3CCCN(C)CC3)nc(NC3CCN(Cc4ccccc4)CC3)c2cc1OC
active: Potency [1] 2.35 µM | Potency [2] 2.35 µM | Potency [3] 8.33 µM | Potency [4] 5.26 µM | Potency [5] 5.26 µM | Potency [6] 11.8 µM | Potency [7] 11.8 µM | Potency [8] 13.2 µM | Potency [9] 5.26 µM | Potency [10] 11.8 µM | Potency [12] 5.62 µM | Potency [13] 8.91 µM

CC[C@@H](C)[C@H](NC(=O)[C@H](CC1CCCCC1)NC(=O)c1ccno1)C(=O)N1CCC2(CCc3ccccc32)CC1
active: Potency [1] 13 µM | Potency [2] 18.4 µM
inactive: Potency [3] | Potency [4] | Potency [5] | Potency [6] | Potency [7] | Potency [8] | activity (max response) [12] -1.23% | Potency [13]

CNCc1ccc(-c2[nH]c3cc(F)cc4c3c2CCNC4=O)cc1
active: Potency [1] 13 µM and 16.6 µM | Potency [2] 20.6 µM and 14.8 µM
inactive: Potency [3] | Potency [4] | Potency [5] | Potency [6] | Potency [7] | Potency [8] | Potency [9] | Potency [11]

CCNc1cc(NC2CCC(O)CC2)nc(Nc2ccc3c(ccn3Cc3ccccc3)c2)n1 (stereo unspecified)
inactive: Potency [3] | Potency [4] | Potency [5] | Potency [6] | Potency [7] | Potency [8] | Potency [9] | activity (max response) [12] -9.82% | Potency [13]
active: Potency [1] 8.33 µM | Potency [2] 14.6 µM

COc1ccc2[nH]cc(CCNC(C)=O)c2c1
inactive: Potency [1] | Potency [2] | Potency [3] | Potency [4] | Potency [5] | Potency [6] | Potency [7] | Potency [8] | Potency [10] | Potency [11] | activity (max response) [12] -5.05% and -7.41% | Potency [13]

O=C(c1ccc(Nc2nccc(-c3cc4ccccc4s3)n2)cc1)N1CCC(N2CCCC2)CC1
active: Potency [1] 920 nM and 468 nM | Potency [2] 1.64 µM and 731 nM | Potency [3] 26.4 µM | Potency [4] 26.4 µM | Potency [5] 13.2 µM | Potency [6] 18.7 µM | Potency [7] 16.6 µM | Potency [8] 23.5 µM | Potency [9] 7.43 µM | Potency [10] 9.35 µM | Potency [12] 6.31 µM | Potency [13] 5.62 µM

COCCCN1CCC(NC(=O)c2cc(Cl)c(N)c3c2OCC3)CC1
active: Potency [8] 18.7 µM
inactive: Potency [1] | Potency [2] | Potency [3] | Potency [4] | Potency [5] | Potency [6] | Potency [7] | Potency [10] | Potency [11] | activity (max response) [12] 15.7% and -2.89%

COC(=O)Nc1cc(Nc2cc(NC3CC3)c3ncc(C#N)n3n2)c(Cl)c(N2CCN(C)CC2)c1
active: Potency [1] 0.417 µM | Potency [2] 0.662 µM | Potency [3] 9.33 µM | Potency [4] 7.41 µM | Potency [5] 16.6 µM | Potency [6] 20.9 µM | Potency [7] 11.7 µM | Potency [8] 14.8 µM | Potency [9] 4.17 µM | Potency [10] 2.63 µM | Potency [13] 2.24 µM

CC(C)(CO)[C@@H](O)C(=O)NCCC(=O)O
inactive: Potency [1] | Potency [2] | Potency [3] | Potency [4] | Potency [5] | Potency [6] | Potency [7] | Potency [8] | Potency [9] | Potency [10] | activity (max response) [12] -17.7% | Potency [13]

COc1ncc(-c2ccc3c(Nc4cc(Oc5cc(F)cc(F)c5)cc(C(=O)O)c4)c(S(=O)(=O)NC4CC4)cnc3c2)c(OC)n1
inactive: Potency [1] | Potency [2] | Potency [3] | Potency [4] | Potency [5] | Potency [6] | Potency [7] | Potency [8] | Potency [9] | Potency [10] | Potency [13]

Cc1cc(C(C)Nc2ccccc2)c2nc(N3CCOCC3)cc(=O)n2c1 (stereo unspecified)
inactive: Potency [3] | Potency [4] | Potency [5] | Potency [6] | Potency [7] | Potency [8] | Potency [9] | activity (max response) [12] -14.6% | Potency [13]
active: Potency [1] 9.2 µM and 5.9 µM | Potency [2] 10.3 µM and 9.34 µM

From PubChem BioAssay (NCATS)
